# Measured values as given in article PMC12864922, “TDP-43 directly inhibits mRNA accumulation in neurites through modulation of mRNA stability”.
# In all, about 9,900 sequences were measured (“r (bound/input frequency ratio)”: median about 0.7, highest 2% from about 6.5 on). The full list was thinned out, with the highest values kept by preference.
# B1: ENSMUSG00000031028.651|Tub (ssRNA)
# RNA: GGGAGUUCUACAGUCCGACGAUCGCUUCGAUAUCCGCAUGCUAGCUGAAAUGUAGAGUGUUCUAUAGAGCAUCUCAGUAGCAUAGAAGGAGAAGCCCAGCUCCAACCUCCUGGACCCCAUACUGGUGACCAGCUUGGUGAGGACAGGCAAAAUUUCUCUAGCUGAGAGCACACUUAGCCAGUUUUCACGCCUAGAACAUAUAUGUCGAUUUGCACAUGAUUGUCUUUUCCUAUUUUGGAGUGGUCAGACAUUUUAUUUUUGUUCAAAAUUAUCUGGAGUUUUAGACAAACUUGCAAAACUGUGCUCUUGCGGUCGCACUAGUGUGGAAUUCUCGGGUGUCAAGG
# B2: ENSMUSG00000090935.711|Synj2bp (ssRNA)
# RNA: GGGAGUUCUACAGUCCGACGAUCGCUUCGAUAUCCGCAUGCUAAAGAACUGGGCUAAGUCCAGAGCUCUGCUCUCUGAGCAUCUGCCCCAGAUACAGAGGCAGAGUAUGAAGUGGAACAUUGUUUUAUUCCUAGGUGCUCAGGACAGACUGAUCAACCUCCAGUAACAUAUGUGGUUAGUAAGUGCUUCAGCUUGUGUAGCCAUUAAUAACCAAGUCAUAGGAUUGUGAAUCUAAAAUACUCCUGGGUAAAAUUUGUAUUAGAAUGGAAAAAAAAAUGAGGGUCAGAAAGGUGAGCUAACUUCCUCUUGCGGUCGCACUAGUGUGGAAUUCUCGGGUGUCAAGG
# B3: ENSMUSG00000029636.217|Wasf3|154:158;247:254 (ssRNA)
# RNA: GGGAGUUCUACAGUCCGACGAUCGCUUCGAUAUCCGCAUGCUAAUAAGUCUGUGAUAUCCGCAGGCUUGGGUUACAGGGAGGACCUUGCAGAGGGACCAGGACACUGCCUUCCCUUAGGUGCAUUAUUUACGUGGCCUGCAGCUCUUAAUAUCUCUCACUGUUUAUGAAAAGAAAGAUUCAGAUCCGGGGUGACAUACACACAGUUGACAGGGAAUGCCUGUGGGAUAAUUAAAAAUGGUUUUUGCUCAUGAGUUUGGGAUGUCACCCAGCCGCCCACAUCGCCUGCUAACACACACGACGCCCUCUUGCGGUCGCACUAGUGUGGAAUUCUCGGGUGUCAAGG
# B4: ENSMUSG00000031028.206|Tub (ssRNA)
# RNA: GGGAGUUCUACAGUCCGACGAUCGCUUCGAUAUCCGCAUGCUACCAGAGAUGAAACCCCUCCGAGUUAAUGUAUAAGGUUGGAAACCUUUCAGUAGGGAAUCAGGCAGUUCCCUGUUGAAAGUUGUCUGAGUUUUUGCACACCAUUCUGAUCUGAUGUGGCCUGUGCCUGGCUCCUCUAUGAGGACUUCGAGCUGUGCACAGACCUUAGCAGGACCACUGCACACUUUGUGUCUGUGUGACAGGCAGCCCAAGGGUUCUGGGGCUGGGCUUGGACACGCCCUCCAUUGGGAUGGCACCACUCACUCUUGCGGUCGCACUAGUGUGGAAUUCUCGGGUGUCAAGG
# B5: ENSMUSG00000058297.231|Spock2 (ssRNA)
# RNA: GGGAGUUCUACAGUCCGACGAUCGCUUCGAUAUCCGCAUGCUAAACCAUGCCCCAGACUCUAUUUAAAGCCCUAUAGCAUAUAUGAAUAGAGAACGGUGUAUCUAUCAGAGGGGACCACACUGAGCAGCUAGGCCCUGAUGCCAUGCCUCAGCACGCCCUCAGACCUCCAGGCCGGGUGGAAGGGGCUUUUACCCAGAUGUCCUGUGGGGUUUUGUGUGUCUAUUGCUCCCCACUUCCCCCUCUCAAAGGAAAUUUCCUUGAUAUAUUUGAUGAAGAAUUCCUUACCUGGGCCUCUGAUACCCCUCUUGCGGUCGCACUAGUGUGGAAUUCUCGGGUGUCAAGG
# B6: ENSMUSG00000061578.43|Ksr2|85:91;96:100 (ssRNA)
# RNA: GGGAGUUCUACAGUCCGACGAUCGCUUCGAUAUCCGCAUGCUAAGCCACAGACUGAGCACACCACCUCGGACUGUGGAGACCAAGACACAUGCCCAGUGGGCAGACUCAGACUCACACGCUGGACCACACACACCGCAACACACUACACAUGGACAGGGCCAACUGCUAUCCUUCUGCCUGGACGAGCCAGCUGUGGAGUGUCCCAGCUGUGCUAUCCUGGAACACAGAACCAGGAUGGAACCAGAAACAAUACACCUGCUCCGUUGUCAAGGCUUCUAGGCCAAGGUCAGGGUAGGGAGGUGCUCUUGCGGUCGCACUAGUGUGGAAUUCUCGGGUGUCAAGG
# B7: ENSMUSG00000029636.220|Wasf3 (ssRNA)
# RNA: GGGAGUUCUACAGUCCGACGAUCGCUUCGAUAUCCGCAUGCUACAGGCUUGGGUUACAGGGAGGACCUUGCAGAGGGACCAGGACACUGCCUUCCCUUAGGUGCAUUAUUUACGUGGCCUGCAGCUCUUAAUAUCUCUCACUGUUUAUGAAAAGAAAGAUUCAGAUCCGGGGUGACAUUGUGUCAGUUGACAGGGAAUGCCUGUGGGAUAAUUAAAAAUGGUUUUUGCUCAUGAGUUUGGGAUGUCACCCAGCCGCCCACAUCGCCUGCUAUGUGUGUGGACGCCUGUCCGCUUGGCCAGCUACUCUUGCGGUCGCACUAGUGUGGAAUUCUCGGGUGUCAAGG
# B8: ENSMUSG00000029636.163|Wasf3 (ssRNA)
# RNA: GGGAGUUCUACAGUCCGACGAUCGCUUCGAUAUCCGCAUGCUACAUGGAAGCUUGGCUUUAGCUGAGAGAUGCCACCAGCUGUUCACAACCCAUGGUGCUGUGGCUAGAUUCCUGCUCAGUCUCUCAAACAGGGCCACACCCCUCCUGAAGCACAGCUCUCUUCUCUCCUGUUGUCGGCACAUUUUCAAUUUUAAAAAGUACCUCACAAGAUAAACUUGAUUCAGCCAGUUGCCCGGGCAGAGACCUGACUUCCCCUCUCCUGCCCUGAUCCUUUUUACCAAAUGGCGAUUCCAUAGUCCUGGCUCUUGCGGUCGCACUAGUGUGGAAUUCUCGGGUGUCAAGG
# Target: TDP-43 (Homo sapiens, UniProt Q13148 1-414)
# Experiment: RNA Bind-n-Seq with designed 260-mer pool; 25 mM Tris-HCl, 150 mM KCl, 3 mM MgCl2, BSA (printed 500 mg/mL), 20 units/mL SUPERase IN; pH not stated; 500 nM RNA pool, 1 h, 4 C; TDP-43 5, 50, 500 nM; high values mean tight binding
# Details: protein: recombinant; tags: SBP (GST cleaved off with PreScission; pGEX-GST-SBP)
# Method in brief: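 An in vitro-transcribed pool of 260-nt 3′ UTR oligos (500 nM) was incubated for 1 h at 4 °C with recombinant SBP-tagged TDP-43 at 5, 50 or 500 nM held on streptavidin beads. The buffer contained 25 mM Tris-HCl, 150 mM KCl, 3 mM MgCl2, BSA and SUPERase IN. Biotin-eluted bound RNA was sequenced, and binding, R, is each oligo's normalized read abundance in the bound sample over that in input.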
# Chain of TDP-43 (Q13148 whole entry): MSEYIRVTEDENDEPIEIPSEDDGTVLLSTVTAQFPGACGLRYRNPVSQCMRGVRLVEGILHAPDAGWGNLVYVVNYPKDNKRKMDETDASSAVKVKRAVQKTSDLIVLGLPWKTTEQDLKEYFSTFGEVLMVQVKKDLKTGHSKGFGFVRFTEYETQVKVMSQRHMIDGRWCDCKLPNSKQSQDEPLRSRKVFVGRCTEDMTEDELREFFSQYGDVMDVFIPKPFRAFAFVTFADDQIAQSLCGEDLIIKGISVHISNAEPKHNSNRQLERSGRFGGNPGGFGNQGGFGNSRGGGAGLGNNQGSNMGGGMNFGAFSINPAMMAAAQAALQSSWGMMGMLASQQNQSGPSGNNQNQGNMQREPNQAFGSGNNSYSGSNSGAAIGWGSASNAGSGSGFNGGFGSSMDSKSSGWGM
row,Binder,binding signal
1,B1,0.18 R (bound/input frequency ratio)
2,B2,1.47 R (bound/input frequency ratio)
3,B3,1.49 R (bound/input frequency ratio)
4,B4,1.26 R (bound/input frequency ratio)
5,B5,0.453 R (bound/input frequency ratio)
6,B6,0.525 R (bound/input frequency ratio)
7,B7,3.17 R (bound/input frequency ratio)
8,B8,0.217 R (bound/input frequency ratio)
